Test [1] in a line: inhibitors of TNFa-induced NFkB p65 translocation, primary screen, imaging, HUVEC, MLSMR starter and 10KST1 sets (AID 438;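 active = inhibition above 20% together with a positive visual image hit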;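 note: compound added about 3h40 before a 20 min TNFalpha stimulation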;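 for inhibition: signal is the nuclear over cytoplasmic p65 intensity ratio per well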). To be noted: HUVEC TNFa-induced p65 nuclear translocation; cell count: measured here: nuclei count (cytotoxicity indicator), at 2.08 µM; inhibition: at 2 µM, stronger effect = higher value, 0% TNFa-plus-vehicle, 100% no-TNFa wells.
Test [2] in a line: inhibitors of mutant huntingtin aggregation, primary screen, imaging, exon1htt(103Q)mCFP cells, high-content imaging (AID 483;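 active = visual image review flags a hit and inhibition of aggregation exceeds 20%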;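 note: compound exposure lasted 3 days before fixation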;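 for nuclei count: percent of the per-plate median nuclei count of sample wells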). The following applies: exon1htt(103Q)mCFP cell line, aggregate imaging, at 2 µM; inhibition of aggregation: stronger effect = higher value; nuclei count: measured here: cell count, toxicity.
Test [3] is described as follows: inhibitors of E-selectin induction by TNFa, primary screen, imaging, HUVEC, immunofluorescence, MLSMR starter and 10KST1 sets (AID 487;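 active = visually confirmed hit in the image check and inhibition above 20%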;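 for inhibition: signal is fraction of cell area covered by stained E-selectin grains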;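 for nuclei count: 100% = median nuclei count of all wells on the same plate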). The following applies: HUVEC TNFalpha-induced E-selectin immunofluorescence imaging, at 2 µM; inhibition: stronger effect = higher value; nuclei count: measured here: cell number, toxicity.
Test [4] deals with Voltage-gated potassium channel subunit beta-2 (Rattus norvegicus) (UniProt P62483). The test can be described thus: KvBeta enzyme negative modulators, primary screen, biochemical, NADPH fluorescence (AID 622;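 active = fluorescence slope higher than the sample average by over 3 SD, cut at about -0.22 in these data, passing the limit was not always enough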;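 note: slope of raw intensity against log time taken from 70 to 1610 s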). The following applies: recombinant KvBeta, 4-cyanobenzaldehyde reduction, at 10 µM, stronger effect = higher value.
Test [5] shares this target. As to the kind of experiment: KvBeta positive modulators, primary screen, biochemical, NADPH fluorescence (AID 623;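 active = NADPH fluorescence slope more negative than the mean of all samples by about 3 SD, 99.7% confidence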;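 note: fluorescence intensity change per second fitted from 20 to 320 s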). The following applies: Recombinant KvBeta, NADPH fluorescence decrease slope, 10 min; at 10 µM; stronger effect = lower value.
For test [6], the target named is Alpha-2C adrenergic receptor (Homo sapiens) (UniProt P18825). The test can be described thus: modulators of alpha2C/GIRK thallium flux, primary screen, cell-based, HEK293 alpha2C/GIRK1/2 (AID 624).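 Note: slope of fluorescence ratio to pre-addition baseline per second over 15 to 24 s.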 The following applies: thallium flux BTC fluorescence, at 10 µM, actives lie on both sides.
Test [7] is described as follows: inhibitors of Sendai virus-induced IRF3 signaling, primary screen, TLR/RLR signaling modifier project, cell-based, Sendai virus stimulus, luciferase, 10K MLSCN set (AID 602276;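 active = inhibition at or above 50% at 10 µM; inactive = inhibition below 50%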;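 note: firefly luciferase from ISG56 promoter only with Renilla not read in this screen; 0% = Sendai virus plus DMSO and 100% = medium plus DMSO without virus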). The following applies: HEK293 RL24 IRF3 luciferase reporter, at 10 µM, stronger effect = higher value. A general note: In a reporter assay the amount or activity of a reporter protein is the signal.
Test [8] in a line: inhibitors of poly I:C-induced TLR3 signaling, primary screen, cell-based, poly I:C stimulus, luciferase, 10K MLSCN set (AID 602277;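 active = inhibition of the reporter signal at or above 50%; inactive = inhibition below 50%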). To be noted: HEK293-TLR3 RL24 IRF3 luciferase reporter, at 10 µM, stronger effect = higher value.

Calls of active or inactive are those of the source.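 Rule for the calls, unless noted: active = fluorescence slope after compound addition differing from the mean of all screened samples at 99.7% confidence, in either direction; inactive = the rest.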

The values below come from PubChem BioAssay.

Voltage-gated potassium channel subunit beta-2 (Rattus norvegicus), sequence (P62483 whole entry, looked up): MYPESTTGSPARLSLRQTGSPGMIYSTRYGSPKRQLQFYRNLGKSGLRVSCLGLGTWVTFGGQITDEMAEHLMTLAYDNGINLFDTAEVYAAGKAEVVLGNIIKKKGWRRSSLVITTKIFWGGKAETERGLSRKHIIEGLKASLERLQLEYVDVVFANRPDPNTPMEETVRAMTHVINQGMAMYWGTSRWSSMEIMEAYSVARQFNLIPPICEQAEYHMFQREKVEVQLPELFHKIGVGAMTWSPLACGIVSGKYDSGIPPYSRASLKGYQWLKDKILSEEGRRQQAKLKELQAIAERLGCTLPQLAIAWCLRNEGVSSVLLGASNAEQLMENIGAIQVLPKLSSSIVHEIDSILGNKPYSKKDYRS
Alpha-2C adrenergic receptor (Homo sapiens), sequence (P18825 whole entry, looked up): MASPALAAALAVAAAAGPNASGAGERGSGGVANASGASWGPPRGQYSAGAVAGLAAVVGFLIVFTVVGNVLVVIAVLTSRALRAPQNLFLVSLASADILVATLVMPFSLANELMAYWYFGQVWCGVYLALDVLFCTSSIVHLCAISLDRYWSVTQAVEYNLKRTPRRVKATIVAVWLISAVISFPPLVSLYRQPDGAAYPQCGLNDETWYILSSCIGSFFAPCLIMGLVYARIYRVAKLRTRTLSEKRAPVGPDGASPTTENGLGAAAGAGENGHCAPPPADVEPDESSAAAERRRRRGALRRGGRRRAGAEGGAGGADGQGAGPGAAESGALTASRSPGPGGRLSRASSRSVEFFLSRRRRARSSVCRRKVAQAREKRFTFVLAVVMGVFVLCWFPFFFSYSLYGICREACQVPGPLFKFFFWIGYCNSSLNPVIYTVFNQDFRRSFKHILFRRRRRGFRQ

On to `CC(C)Cn1c(N)c(C(=O)NCCN2CCOCC2)c2nc3ccccc3nc21`, for which the cell count in test [1] stood at 440. Also, the inhibition (usually the change of the read-out against control, counted positive when it falls) in test [1] is -2.8% (inactive); in test [3] it was -37.1% (inactive); in test [7] it was 19.1% (inactive); in test [8], 19.8% (inactive). In addition, the inhibition of aggregation in test [2] is -15.6% (inactive). For the same compound, the results for the nuclei count in test [2] and in test [3] were 101% and 81.3%, respectively. In addition, the fluorescence slope in test [4] was -0.0147 (inactive). Also, in test [5], the NADPH fluorescence slope was -9e-06 (inactive). In addition, in test [6], the slope was 0.00559 (inactive).

As for `CCSC1=C(C#N)C(c2ccccc2OC)CC(=O)N1` (stereo not given), the cell count in test [1] was 631. The inhibition is -1.9% (inactive) in test [1], -16.2% (inactive) in test [3], -0.399% (inactive) in test [7] and 17.9% (inactive) in test [8]. The inhibition of aggregation in test [2] is -4.5% (inactive). Further, the nuclei count in test [2] was found to be 86.7%; in test [3], 106%. Further, in test [4], the fluorescence slope was -0.436 (inactive). The NADPH fluorescence slope in test [5] is 1.7e-05 (inactive). Also, in test [6], the slope was 0.00579 (inactive).

In the case of `CCOc1ccccc1N(C(=O)Cn1nnnc1-c1ccc(C)o1)C(CC)C(=O)NC(C)(C)C` (stereo not given), the cell count in test [1] is 663. Besides, the inhibition was 1.6% (inactive) in test [1], -61.8% (inactive) in test [3], -5.79% (inactive) in test [7] and 11.2% (inactive) in test [8]. The inhibition of aggregation in test [2] is -4.4% (inactive). Also, the nuclei count in test [2] was determined as 111%; in test [3], 89.5%. Moreover, the fluorescence slope in test [4] was -0.531 (inactive). The NADPH fluorescence slope in test [5] was -6.1e-06 (inactive). Also, the slope in test [6] is 0.00561 (inactive).

Turning to `Cc1ccc(NC(=O)CN(c2ccc3c(c2)OCO3)S(=O)(=O)c2c(C)n[nH]c2C)cc1`, the cell count in test [1] came to 768. Further, the inhibition in test [1] was -12.5% (inactive); in test [3], -39.7% (inactive); in test [7] it was 6.09% (inactive); in test [8] it was 17.9% (inactive). Further, in test [2], the inhibition of aggregation was -29.4% (inactive). The nuclei count in test [2] was found to be 108%; in test [3], 101%. The fluorescence slope in test [4] was -0.42 (inactive). Further, the NADPH fluorescence slope in test [5] is -5.2e-05 (inactive). For the same compound, in test [6], the slope was 0.00614 (inactive).

As for `O=C(NC1CCCC1)C1CC1c1ccccc1` (stereo not given), the cell count in test [1] is 516. The inhibition in test [1] is -4.3% (inactive); in test [3] it was 26.9% (inactive); in test [7] it was 8.1% (inactive); in test [8], 8.52% (inactive). Also, the inhibition of aggregation in test [2] was -5.1% (inactive). Moreover, the nuclei count was determined as 99.7% in test [2] and 78.4% in test [3]. Moreover, the fluorescence slope in test [4] is -0.617 (inactive). Further, the NADPH fluorescence slope in test [5] was -1.4e-05 (inactive). Also, in test [6], the slope was 0.00431 (inactive).

`CCCCP(=O)(CCCC)c1ccccc1C(=O)O`: in test [1], the cell count worked out at 404. Further, the inhibition in test [1] was -2.2% (inactive); in test [3] it was -21.2% (inactive); in test [7], 6.88% (inactive); in test [8], 21.9% (inactive). Besides, the inhibition of aggregation in test [2] is 12.2% (inactive). Also, the nuclei count turned out to be 81.7% in test [2] and 87.7% in test [3]. The fluorescence slope in test [4] is -0.421 (inactive). Further, the NADPH fluorescence slope in test [5] was -9.2e-05 (inactive). Further, in test [6], the slope is 0.00521 (inactive).

For `CC(=O)Nc1ccc(NS(=O)(=O)C(F)(F)F)cc1`, the cell count in test [1] was 417. The inhibition is 2% (inactive) in test [1], -96% (inactive) in test [3], 3.92% (inactive) in test [7] and 21.1% (inactive) in test [8]. Moreover, the inhibition of aggregation in test [2] is 8% (inactive). In addition, the nuclei count came out at 104% in test [2] and 127% in test [3]. Besides, the fluorescence slope in test [4] is -0.353 (inactive). The NADPH fluorescence slope in test [5] was -0.000109 (inactive). Moreover, the slope in test [6] is 0.00651 (inactive).

In the case of `N=c1c(C(=O)NCc2ccc3c(c2)OCO3)cc2c(=O)n3ccccc3nc2n1Cc1cccnc1`, the cell count in test [1] was found to be 690. Moreover, the inhibition in test [1] is -5.2% (inactive); in test [3], -18.5% (inactive); in test [7] it was 13.3% (inactive); in test [8] it was 23.4% (inactive). Also, the inhibition of aggregation in test [2] is -21.7% (inactive). Moreover, the results for the nuclei count in test [2] and in test [3] were 72.7% and 109%, respectively. Besides, in test [4], the fluorescence slope is -0.427 (inactive). For the same compound, the NADPH fluorescence slope in test [5] was 3.2e-05 (inactive). For the same compound, the slope in test [6] was 0.00617 (inactive).

As to `COc1ccc2nc(CC(C)(C)CC(=O)O)c[n+]([O-])c2c1`, in test [1], the cell count amounted to 377. In addition, the inhibition in test [1] is -1% (inactive); in test [3], -11.7% (inactive); in test [7] it was 10.6% (inactive); in test [8] it was 29.8% (inactive). In addition, the inhibition of aggregation in test [2] was -0.5% (inactive). The values for the nuclei count in test [2] and in test [3] were 110% and 94%, respectively. In addition, the fluorescence slope in test [4] was -0.587 (inactive). The NADPH fluorescence slope in test [5] was -1.8e-05 (inactive). For the same compound, in test [6], the slope is 0.0065 (inactive).

Turning to `CC(CN1CCCCC1)OC(=O)c1ccc(Cl)cc1Cl` (stereo not given), the cell count in test [1] amounted to 585. Further, the inhibition in test [1] was 10.3% (inactive); in test [3], 9.3% (inactive); in test [7] it was -18.5% (inactive); in test [8] it was -15.9% (inactive). The inhibition of aggregation in test [2] is -8.8% (inactive). Besides, the results for the nuclei count in test [2] and in test [3] were 87.8% and 105%, respectively. Also, the fluorescence slope in test [4] was -0.438 (inactive). Moreover, the NADPH fluorescence slope in test [5] was 1.5e-06 (inactive). Also, the slope in test [6] is 0.00424 (inactive).
